The campaign covered roughly 400,000 compounds. About 1,900 (0.47%) were called active. Inconclusive results (about 14%) are left out. The rule behind the calls is not given here. Shown is part of a subset that was picked to be rich in actives.
molecular target: Ataxin-2 (Homo sapiens) (UniProt Q99700); assay: qHTS for Inhibitors of ATXN expression.; format: functional
Sequence (Q99700 whole entry): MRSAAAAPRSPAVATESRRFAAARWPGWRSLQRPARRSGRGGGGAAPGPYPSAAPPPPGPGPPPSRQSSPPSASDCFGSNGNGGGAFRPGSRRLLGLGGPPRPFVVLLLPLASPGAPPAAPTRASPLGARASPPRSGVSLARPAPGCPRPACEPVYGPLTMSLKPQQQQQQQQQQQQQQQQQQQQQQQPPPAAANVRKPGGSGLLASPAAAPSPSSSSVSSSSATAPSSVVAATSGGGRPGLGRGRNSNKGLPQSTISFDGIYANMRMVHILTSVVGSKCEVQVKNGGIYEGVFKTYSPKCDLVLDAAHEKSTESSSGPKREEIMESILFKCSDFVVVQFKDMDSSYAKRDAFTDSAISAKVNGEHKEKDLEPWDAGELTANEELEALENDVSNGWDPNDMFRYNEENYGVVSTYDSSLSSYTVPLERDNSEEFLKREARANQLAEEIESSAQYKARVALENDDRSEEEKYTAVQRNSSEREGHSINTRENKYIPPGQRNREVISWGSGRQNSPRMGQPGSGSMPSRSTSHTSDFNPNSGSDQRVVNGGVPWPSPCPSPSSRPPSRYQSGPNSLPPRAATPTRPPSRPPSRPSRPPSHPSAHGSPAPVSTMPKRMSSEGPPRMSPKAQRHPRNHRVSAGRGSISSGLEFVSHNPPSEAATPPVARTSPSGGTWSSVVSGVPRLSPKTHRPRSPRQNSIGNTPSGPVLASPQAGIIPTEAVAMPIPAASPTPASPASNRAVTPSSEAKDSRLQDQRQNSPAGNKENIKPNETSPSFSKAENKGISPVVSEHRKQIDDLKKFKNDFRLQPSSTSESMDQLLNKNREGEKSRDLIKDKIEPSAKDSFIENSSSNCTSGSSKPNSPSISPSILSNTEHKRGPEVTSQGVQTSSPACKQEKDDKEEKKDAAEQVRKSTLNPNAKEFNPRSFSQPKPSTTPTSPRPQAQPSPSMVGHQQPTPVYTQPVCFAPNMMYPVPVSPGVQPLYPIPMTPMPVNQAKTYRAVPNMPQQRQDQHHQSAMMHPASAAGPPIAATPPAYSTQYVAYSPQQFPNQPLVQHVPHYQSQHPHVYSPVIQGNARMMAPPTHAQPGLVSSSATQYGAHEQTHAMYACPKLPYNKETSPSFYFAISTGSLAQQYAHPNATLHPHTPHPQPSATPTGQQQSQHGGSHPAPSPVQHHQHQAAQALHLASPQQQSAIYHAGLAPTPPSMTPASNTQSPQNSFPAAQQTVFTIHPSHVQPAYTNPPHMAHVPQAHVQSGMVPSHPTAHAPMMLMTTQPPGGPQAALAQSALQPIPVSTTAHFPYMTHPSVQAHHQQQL

Row | SMILES | Potency
1 | COC(=O)C1=C(c2cccc(OCc3ccccc3)c2)C[C@@H]2CC[C@H]1N2C(=O)NC1CCN(Cc2ccccc2)CC1 | 22.4 µM (active)
2 | O=C1NCN(c2ccccc2)C12CCN(C(c1cccs1)c1nnnn1Cc1ccccc1)CC2 (configuration not stated) | 39.8 µM (active)
3 | CN(c1ccc(O)cc1)c1ccc([N+](=O)[O-])c2nonc12 | 20 µM (active)
4 | CC(C)(C)n1nnnc1C(c1cccc2ccccc12)N1CCC2(CC1)C(=O)NCN2c1ccccc1 (configuration not stated) | 39.8 µM (active)
5 | O=C(Cc1cc(=O)oc2cc(O)ccc12)NN=Cc1ccc(N(CCCl)CCCl)cc1 | inactive
6 | C=CC[N+]1(C)C2CCC1CC(O)C2 (configuration not stated) | inactive
7 | Oc1nc2ccccc2n1C1CCN(C(c2ccccc2)c2nnnn2-c2ccc3c(c2)OCCO3)CC1 (configuration not stated) | 14.1 µM (active)
8 | Cc1cccc(C)c1-n1nnnc1C(c1cccs1)N1CCC2(CC1)C(=O)NCN2c1ccccc1 (configuration not stated) | 31.6 µM (active)
9 | NNC(=O)CN1C(=O)CN=C(c2ccccc2)c2cc(Br)ccc21 | inactive
10 | Cc1ccc(N/N=C/C=C/c2ccco2)cc1 | inactive
11 | CN1CCc2cc3c(cc2[C@@H]1O)OCO3 | inactive
12 | Cc1c(CC(=O)N2C[C@H]3C[C@@H](C2)c2cccc(=O)n2C3)c(=O)oc2cc(O)c(Cl)cc12 | inactive
13 | CC(C)(C)C(=O)c1cn(Cc2ccccc2)c2ccccc12 | inactive
14 | O=C1NC(=O)C(=Cc2ccc(SC3CCCCC3)o2)C(=O)N1 | 22.4 µM (active)
15 | COc1ccc(C[C@@H]2NC[C@H](O)[C@@H]2OC(C)=O)cc1 | 0.0891 µM (active)
16 | O=C1NC(=O)N(CCc2ccccc2)C(=O)/C1=C\NN1CCOCC1 | inactive
17 | COCCNC(=O)c1c(NC(=O)c2ccc(Br)o2)n(Cc2ccccc2)c2nc3ccccc3nc12 | inactive
18 | CCC1(OC(=O)CN)C(=O)OCc2c1cc1n(c2=O)Cc2cc3ccccc3nc2-1 (configuration not stated) | inactive
19 | Nc1ccc2c(c1)Cc1cc([N+](=O)[O-])ccc1-2 | inactive
20 | COc1ccc(CN2Cc3cnnn3-c3ccccc3C2C#N)cc1 (configuration not stated) | 12.6 µM (active)
21 | O=C(c1ccccc1)C(CN1CCCC1)c1ccccc1 (configuration not stated) | 25.1 µM (active)

Row | SMILES | Potency
22 | O=C(c1ccc(-c2ccccc2)c(F)c1)C1CCCN(CCO)C1 (configuration not stated) | inactive
23 | CCCCCn1c(=O)c(C(=O)Nc2ccccc2Cl)c(O)c2ccccc21 | inactive
24 | CCOP(=O)(OCC)c1nc(-c2ccc(F)cc2)oc1NCc1ccccc1 | inactive
25 | O=C(NCc1ccccc1)c1cccn(Cc2cccc(Cl)c2)c1=O | inactive
26 | Oc1nc2ccccc2n1C1CCN(C(c2cc3ccccc3o2)c2nnnn2Cc2ccccc2)CC1 (configuration not stated) | 10 µM (active)
27 | COc1ccc(C(=O)C2CCCN(Cc3cnc(C)s3)C2)c(OC)c1 (configuration not stated) | inactive
28 | Nc1c(C(=O)Nc2ccc(Cl)cc2)sc2nc3c(cc12)N1CCC3CC1 | inactive
29 | CCCNC(=O)c1c(N)n(CC2CCCO2)c2nc3ccccc3nc12 (configuration not stated) | inactive
30 | Clc1ccc2sc(C3CCNCC3)nc2c1 | inactive
31 | CCOc1ccc(C(=O)Nc2cccc(C(=O)OCc3cc(=O)n4nc(C5CC5)sc4n3)c2)cc1 | 3.55 µM (active)
32 | CCOc1c(Cl)cc(CNCCc2c[nH]c3ccccc23)cc1OC | 20 µM (active)
33 | Cc1ccc([C@H]2C[C@H](O)[C@@H](n3cc(COC(=O)c4ccccc4)nn3)CN2CC2CCCCC2)cc1 | 31.6 µM (active)
34 | C=C1C(=O)O[C@@H]2C[C@@H](C)[C@H]3C=CC(=O)[C@]3(O)C[C@@H]12 | 22.4 µM (active)
35 | CCOc1c(Cl)cc(CNC(C)C(O)c2ccccc2)cc1OC (configuration not stated) | inactive
36 | Cc1ccc(C(=O)N[C@@H](C)CN2C3=NC[C@H](Cc4ccccc4)N3C[C@H]2Cc2ccc(O)cc2)cc1Br | 22.4 µM (active)
37 | CCCCN1C(=O)NC(=O)/C(=C(O)\C=C\c2c[nH]c3ccccc23)C1=O | inactive
38 | CCCCn1c(N)c(C(=O)OCCOC)c2nc3ccccc3nc21 | inactive
39 | O=C1NC(=O)N(Cc2ccccc2)C(=O)/C1=C/NNC(=O)c1ccncc1 | inactive
40 | CCOc1ccc(NS(=O)(=O)c2ccc(Cl)c(NN=C3C(=O)NC(=S)NC3=O)c2)cc1Br | 28.2 µM (active)
41 | CCOP(=O)(OCC)c1nc(-c2cccc3ccccc23)oc1N1CCOCC1 | inactive
42 | C=CCNC(=O)c1c(N)n(Cc2ccco2)c2nc3ccccc3nc12 | inactive

Row | SMILES | Potency
43 | COc1ccc(N2C(=O)NC(=O)/C(=C(/C)NCCc3c[nH]c4ccccc34)C2=O)cc1 | inactive
44 | Cc1sc2ncnc(N3CCC(C(=O)Nc4ccc(C#N)c(Cl)c4)CC3)c2c1C | 39.8 µM (active)
45 | COc1cc(Cl)ccc1Nc1ncc(C(=O)N2CCN(c3ccccc3OC)CC2)c2ccccc12 | inactive
46 | COc1ccc(OCC(=O)N2CCN(C/C=C/c3ccccc3)CC2)cc1 | inactive
47 | O=C1NC(=S)N(c2ccccc2F)C(=O)/C1=C\c1cccs1 | 31.6 µM (active)
48 | COc1cccc(C(c2nnnn2-c2ccc3c(c2)OCCO3)N2CCC3(CC2)C(=O)NCN3c2ccccc2)c1OC (configuration not stated) | 39.8 µM (active)
49 | CCC1(C)OC(c2ccccc2)=C/C(=C/C=C2C(=O)NC(=O)NC2=O)O1 (configuration not stated) | inactive
50 | COc1ccccc1N1CCN(C(=O)c2cc3c(-c4ccccc4F)nn(C)c3s2)CC1 | 35.5 µM (active)
51 | Cc1ccc(CN2CCCC(C(=O)c3cccc(C(F)(F)F)c3)C2)o1 (configuration not stated) | inactive
52 | COc1ccc(-n2c(/C=C/c3ccc(O)c(O)c3)nc3ccccc3c2=O)cc1 | inactive
53 | CN(C)c1ccc(/C=C/C=C2/C(=O)NC(=O)N(c3ccccc3)C2=O)cc1 | 15 µM (active)
54 | COCCNC(=O)c1c(NC(=O)c2ccco2)n(Cc2ccccc2)c2nc3ccccc3nc12 | inactive
55 | Ic1ccccc1CNC1C2CCN(CC2)C1C(c1ccccc1)c1ccccc1 (configuration not stated) | 15.8 µM (active)
56 | Clc1ccc2c(c1)C(OC1CN3CCC1CC3)c1ccccc1CS2 (configuration not stated) | 28.2 µM (active)
57 | CCOC(=O)c1c(C)n(Cc2ccccc2)c2ccc(OCC(O)CNC(C)(C)C)cc12 (configuration not stated) | 25.1 µM (active)
58 | O=C(CCN1CCN(c2ccccc2)CC1)c1ccc(Br)cc1 | 39.8 µM (active)
59 | CCC1C(=O)OCC1Cc1cncn1C (configuration not stated) | inactive
60 | COc1cccc(-n2c(/C=C/c3ccc(O)c(O)c3)nc3ccccc3c2=O)c1 | inactive
61 | CCOc1ccc(N/C=C2/C(=O)NC(=S)N(Cc3ccccc3)C2=O)cc1 | inactive
62 | COc1ccc2c(c1)NP(=S)(Oc1ccccc1)N2 (configuration not stated) | inactive
